Among all 2,200 compounds or so, about 530 (24%) were called active.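 How the source made its calls: active means inhibition above a set limit at one or more concentrations of the dose series; inactive means inhibition under that limit at every dose.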 These entries were drawn from the full list. Entries that show only a call come without a potency. Potency and affinity values are given separately.
Assay: S. Typhimurium nonspecific reporter signal inhibition – Salmonella Typhimurium, GFP fluorescence, counter-screen for PhoP regulon inhibitor project, dose response (AID 2401);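 further: S. typhimurium with Mg-insensitive nmpC-GFP reporter grown at 10 µM Mg2+; drop in reporter fluorescence reflects general culture growth inhibition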
Conditions: 4 h; series mostly up to 150 µM
In the case of `COc1ccc(-c2cn[nH]c2-c2ccc(OCc3ccc([N+](=O)[O-])cc3)cc2O)cc1`, the outcome is reported as “inactive”.
For `CCN1C(=O)/C(=C/N2CC(C)CC(C)C2)SC1=S` (stereo not given), the outcome was “inactive”.
With `Cc1cc(C(=O)N/N=C/C=C/c2ccc3c(c2)OCO3)n[nH]1` the outcome was “inactive”.
With `Cc1cc(C(=O)N/N=C/c2cccc([N+](=O)[O-])c2O)n[nH]1` the outcome was “inactive”.
With `O=C(N/N=C/c1cccn1-c1ccc([N+](=O)[O-])cc1)C(O)c1ccccc1` (stereo not given) the outcome was “inactive”.
With `CC(=O)c1c(C)[nH]c(C(=O)CSc2nnc(-c3ccco3)n2Cc2ccccc2)c1C` the outcome was “inactive”.
For `Cn1cccc1C1NC(=O)c2c(sc3c2CCC(C(C)(C)C)C3)N1` (stereo not given), the outcome was “inactive”.
For `Cc1nn(-c2ccccc2)c(C)c1C(=O)OC/C(O)=C(\C#N)c1nc2ccccc2[nH]1`, the outcome was “inactive”.
For `Cc1cc(C2=NNC(=NC3CC3)SC2)c(C)n1Cc1ccco1`, the outcome was “inactive”.
In the case of `Cc1ccc(-c2nnc(SCC(=O)N3CCCc4ccccc43)n2N)cc1`, the outcome is reported as “inactive”.
With `COC(=O)c1sc2nc(CSc3nc4ccc(C)cc4[nH]3)[nH]c(=O)c2c1C` the outcome was “inactive”.
In the case of `CCOC(=O)C1=C(c2ccccc2)N=C2SCC(=O)N2C1c1ccc(O)c(OC)c1` (stereo not given), the outcome is reported as “inactive”.
With `CCOC(=O)c1cc2ccc(OC)c(OC)c2c(=O)s1` the outcome was “inactive”.
For `C/C(=C\c1ccco1)C1Nc2cccc3cccc(c23)N1`, the outcome was “inactive”.
For `COc1ccc(OC)c(NC(=O)c2cc3c(Cl)nc4ccccc4c3s2)c1`, the outcome was “inactive”.
For `CCOC(=O)N1CCN(C(=O)c2ccc(NC(=O)c3ccc(C)cc3)cc2)CC1`, the outcome was “inactive”.
For `C/C(=N\Nc1nc2ccccc2[nH]1)c1ccc(Cl)s1`, the outcome was “inactive”.
In the case of `C/C(=N\Nc1nc2ccccc2[nH]1)c1cccs1`, the outcome is reported as “inactive”.
For `Cc1nc2ccccn2c1C(=O)N/N=C/c1ccccc1[N+](=O)[O-]`, the outcome was “inactive”.
With `COc1c(/C=N/Nc2nc(N3CCCCC3)nc(N3CCCCC3)n2)cccc1[N+](=O)[O-]` the outcome was “inactive”.
With `Cc1cc(/C=N\NC(=O)c2cccs2)c(C)n1-c1ccc2ncccc2c1` the outcome was “inactive”.
In the case of `COC(=O)c1cn(C(=O)c2cccs2)c2ccccc12`, the outcome is reported as “inactive”.
For `C=CCOc1ccc(CNc2nn[nH]n2)cc1`, the outcome was “inactive”.
In the case of `O=C(CCN1CCc2ccccc2C1)Nc1ccccc1F`, the outcome is reported as “inactive”.
In the case of `Cc1cc(-c2csc(NC(=O)c3ccc(C#N)cc3)n2)c(C)n1Cc1ccco1`, the outcome is reported as “inactive”.
For `CCOC(=O)CSc1nc2c(sc(=S)n2-c2ccccc2)c(=O)n1-c1ccc(OC)cc1OC`, the outcome was “inactive”.
For `O=c1[nH]c(SCc2nc3ccccc3c(=O)n2-c2ccccc2C(F)(F)F)nc2ccccc12`, the outcome was “inactive”.
For `C/C(=N\NC(=O)c1c(Cl)c(C)nn1C)c1cccc(NC(=O)COc2ccc(Cl)cc2)c1`, the outcome was “inactive”.
For `COc1ccc(C2COC(=O)C2=N)c(NC(=O)c2ccc(Cl)cc2)c1` (stereo not given), the outcome was “inactive”.
In the case of `CCCCCCNCc1cccc(Br)c1`, the outcome is reported as “inactive”.
In the case of `COc1ccc2c(c1)OC1=C(C(=O)CCC1)C2C1=C(O)CCCC1=O` (stereo not given), the outcome is reported as “inactive”.
For `Cc1cccc(C(=O)Nc2nnc(Cc3c[nH]c4ccccc34)s2)c1`, the outcome was “inactive”.
With `Nc1ncncc1-c1ccc(Cl)cc1` the outcome was “inactive”.
In the case of `O=C(Nc1nc2ccc(SC(F)F)cc2s1)c1ccc2c(c1)S(=O)(=O)c1ccccc1C2=O`, the outcome is reported as “inactive”.
With `COC(=O)C1=C(CSc2nc3ccccc3o2)NC(=O)NC1c1cc(C)ccc1C` (stereo not given) the outcome was “inactive”.
In the case of `Cc1cc(C)nc(N2CCCC(C(=O)Nc3ccc4nc(C)c(C)nc4c3)C2)n1` (stereo not given), the outcome is reported as “inactive”.
For `Cc1ccc(C)n1-c1cccc(N)c1`, the outcome was “inactive”.
For `O=C1CC(c2ccccc2)n2ncnc2N1` (stereo not given), the outcome was “inactive”.
With `COC(OC)c1nc(SCC(=O)Nc2cccc(Cl)c2)ncc1C(=O)O` the outcome was “inactive”.
For `COc1ccc(Cl)cc1-c1nc(SCC(N)=O)n[nH]1`, the outcome was “inactive”.
For `COc1ccc([N+](=O)[O-])cc1NC(=O)C(C)OC(=O)c1ccccc1C(=O)c1ccc(Cl)cc1` (stereo not given), the outcome was “inactive”.
For `CC(O)c1ccc(OCCN(C)c2ccccn2)cc1` (stereo not given), the outcome was “inactive”.
In the case of `COC(=O)c1ccc(COC(=O)c2ccccn2)cc1`, the outcome is reported as “inactive”.
In the case of `CC(C)Cc1oc(C(=O)O)cc1CN`, the outcome is reported as “inactive”.
With `c1ccc2oc(SCc3cn4ccccc4n3)nc2c1` the outcome was “inactive”.
With `Cc1cc(C)n(-c2ccc(C(=O)Nc3nc4ccccc4s3)cc2)n1` the outcome was “inactive”.
For `C(=N\c1nc2ccccc2n1CCN1CCCCC1)/c1cccs1`, the outcome was “inactive”.
For `CC(=O)c1cccc(NC(=O)Nc2cccs2)c1`, the outcome was “inactive”.
With `CC(C)(C)c1ccc(-c2n[nH]c(=S)n2/N=C/c2ccncc2)cc1` the outcome was “inactive”.
For `COc1cccc(NC(=S)N/N=C2\CC(C)(C)Oc3ccc(O)cc32)c1`, the outcome was “inactive”.
In the case of `N#CC(C#N)=c1ccc2c(c1)NC1(CCCCC1)N=2`, the outcome is reported as “inactive”.
For `O=S1(=O)C=CC(Nc2ccccc2)C1` (stereo not given), the outcome was “inactive”.
For `Brc1ccc(-c2cnc3n2CCCC3)cc1`, the outcome was “inactive”.
In the case of `O=C(Nc1nccs1)c1cc(-c2ccco2)nc2ccccc12`, the outcome is reported as “inactive”.
In the case of `COc1ccccc1-c1cc(C(=O)Nc2cc(C)nn2-c2ccccc2)no1`, the outcome is reported as “inactive”.
In the case of `CCCOC(=O)C(C)n1cnc2sc(C)c(C)c2c1=O` (stereo not given), the outcome is reported as “inactive”.
For `COc1cc(C)nc(Nc2nc(C)c(C(C)=O)s2)n1`, the outcome was “inactive”.
In the case of `O=C(CSc1nnc(-c2cccs2)n1-c1ccccc1)NCc1ccc2c(c1)OCO2`, the outcome is reported as “inactive”.
With `O=C(CCN1C(=O)c2ccccc2C1=O)Nc1ccc(-c2cn3ccsc3n2)cc1` the outcome was “inactive”.
For `Cc1cccc(C)c1NC(=O)CSc1nnc(NC(=O)CN2CCOCC2)s1`, the outcome was “inactive”.
In the case of `C(=N\N1CCN(C2c3ccccc3-c3ccccc32)CC1)/c1cccs1`, the outcome is reported as “inactive”.
In the case of `Cc1ccc(N=Nc2ccc(O)c(/C=N\NC(=O)c3ccc(N)cc3)c2)cc1C`, the outcome is reported as “inactive”.
For `C/C(=N\NC(=O)C1CC1c1ccccc1)c1cccc([N+](=O)[O-])c1` (stereo not given), the outcome was “inactive”.
For `Nc1nnc(CC(=O)N/N=C\c2cc([N+](=O)[O-])ccc2O)s1`, the outcome was “inactive”.
With `O=C(N/N=C/c1ccc(Cl)cc1Cl)c1cccc(F)c1` the outcome was “inactive”.
With `COc1cc([N+](=O)[O-])ccc1NC(=O)CN(C)C` the outcome was “inactive”.
For `O=C(N/N=C/C1C(c2ccccc2)C1(Cl)Cl)c1cccc(Cl)c1` (stereo not given), the outcome was “inactive”.
For `Cc1cc(/C=N/NC(=O)c2cccc([N+](=O)[O-])c2)c(C)n1-c1ccc(Cl)cc1Cl`, the outcome was “inactive”.
With `COc1cccc(NC(=O)NCCCN2CCN(c3ccc(F)cc3)CC2)c1` the outcome was “inactive”.
For `COc1cc(C2C(C(=O)c3ccc(C)o3)=C(O)C(=O)N2CCc2ccccc2)ccc1O` (stereo not given), the outcome was “inactive”.
With `CC(C)NC(=O)CSc1nc(N)c(NC(=O)c2ccccc2F)c(=O)[nH]1` the outcome was “inactive”.
For `Cc1ccc(Cl)cc1-c1ccc(/C=N/n2cnnc2)o1`, the outcome was “inactive”.
With `Cc1cccc(C)c1NC(=O)CCCSc1nnc(-c2ccc(Cl)cc2)n1-c1ccccc1` the outcome was “inactive”.
With `CCCCn1c(-c2ccccc2)nc2c(=O)n(C)c(=O)[nH]c21` the outcome was “inactive”.
In the case of `Cc1noc(C)c1CSc1nc2ccccc2nc1NS(=O)(=O)c1ccc(Cl)cc1`, the outcome is reported as “inactive”.
With `N/C(=N\OC(=O)Cc1ccc(Cl)cc1)c1cccnc1` the outcome was “inactive”.
In the case of `CC(=O)Nc1ccc(OC(=O)c2cccnc2)cc1`, the outcome is reported as “inactive”.
In the case of `C/C(=C\C(=O)c1cccnc1)Nc1ccc(O)cc1`, the outcome is reported as “inactive”.
In the case of `Cc1ccc2occ(/C=N/O)c(=O)c2c1`, the outcome is reported as “inactive”.
In the case of `N/C(=N\OC(=O)COc1ccc(Cl)cc1)c1cccnc1`, the outcome is reported as “inactive”.
For `O=C1NN(c2ccccc2)C(=O)/C1=C\c1coc2ccc(O)cc2c1=O`, the outcome was “inactive”.
With `CCCCn1c(SCC(=O)Nc2nnc(CC)s2)nc2c1c(=O)n(C)c(=O)n2C` the outcome was “inactive”.
For `Cc1ccc(OCC(=O)N2CCN(S(=O)(=O)c3ccccc3)CC2)c([N+](=O)[O-])n1`, the outcome was “inactive”.
In the case of `O=C(CSc1nnc(-c2ccc(Br)cc2)o1)Nc1cccc2ccccc12`, the outcome is reported as “inactive”.
In the case of `COc1ccc(CCN2CC3=C(C2=O)C(c2ccccc2)NC(=O)N3C)cc1OC` (stereo not given), the outcome is reported as “inactive”.
With `COc1ccc(C2=Nc3nc(-c4ccccc4)cn3C(c3ccc(OC)cc3)C2)cc1` (stereo not given) the outcome was “inactive”.
In the case of `CC(C)CC(=O)N/C(N)=N/c1nc2ccccc2s1`, the outcome is reported as “inactive”.
With `O=C1NC(=Nc2ccccc2)/C(=C/c2ccco2)S1` the outcome was “inactive”.
In the case of `O=C(CNC(=O)OCc1ccccc1)NCC(=O)N1CCCC1C(=O)OCc1ccccc1` (stereo not given), the outcome is reported as “inactive”.
With `CC(NC(=O)CSc1nc2c(cc1C#N)CN(C)CC2)c1ccccc1` (stereo not given) the outcome was “inactive”.
In the case of `CCCn1c(N)c(C(=O)COC(=O)c2c(C)noc2C)c(=O)n(C)c1=O`, the outcome is reported as “inactive”.
With `CC(CO)(CO)NCc1ccc(-c2ccccc2)cc1` the outcome was “inactive”.
With `COc1ccc2c(c1)C1C=CCC1C(c1cc3c(cc1Br)OCO3)N2` (stereo not given) the outcome was “inactive”.
In the case of `O=C1CCCc2c1cc(C(=O)NCc1ccco1)c(=O)n2-c1ccc(Cl)cc1`, the outcome is reported as “inactive”.
With `CCOc1ccccc1Nc1nc2ccccc2n2cnnc12` the outcome was “inactive”.
In the case of `O=C(CCN1CCCCC1)NCC1OCCc2ccccc21` (stereo not given), the outcome is reported as “inactive”.
With `O=C(CCN1CCc2ccccc2C(c2ccccc2)C1)c1ccc2c(c1)OCCO2` (stereo not given) the outcome was “inactive”.
With `c1ccc(Cn2nnc3c(NCc4ccc5c(c4)OCO5)nc(C4CC4)nc32)cc1` the outcome was “inactive”.
In the case of `FC(F)Oc1ccc(NC(=S)NCc2nc3ccccc3[nH]2)cc1`, the outcome is reported as “inactive”.
For `O=C1C2CCCN2c2ccc(S(=O)(=O)N3CCOCC3)cc2N1Cc1ccccc1F` (stereo not given), the outcome was “inactive”.
For `CCOc1cc(S(=O)(=O)N2CCN(CC)CC2)ccc1Cl`, the outcome was “inactive”.
For `c1ccc(-n2cnc3cc(NCc4ccncc4)ccc32)cc1`, the outcome was “inactive”.
With `CCCCn1c(/N=C/c2ccccc2NS(=O)(=O)c2ccc(C)cc2)nc2ccccc21` the outcome was “inactive”.
For `CCN(CC)C(=O)CP(=O)(c1ccccc1)c1ccccc1`, the outcome was “inactive”.
For `O=c1[nH]c(CSc2nnc(NCCCN3CCOCC3)s2)nc2cc(Cl)ccc12`, the outcome was “inactive”.
With `O=C(CSCc1cccc(CSCC(=O)Nc2ccc3ccccc3c2)n1)Nc1ccc2ccccc2c1` the outcome was “inactive”.
With `CCN(CC)S(=O)(=O)c1ccc2c(c1)nc(SCC(=O)N1CCOCC1)n2-c1ccccc1OC` the outcome was “inactive”.
With `CCCc1cc(-c2nc(N)ncc2-c2ccc3c(c2)OCCCO3)c(O)cc1OC` the outcome was “inactive”.
In the case of `O=S(=O)(c1ccc(S(=O)(=O)N2CCN(C/C=C/c3ccccc3)CC2)cc1)N1CCCC1`, the outcome is reported as “inactive”.
In the case of `c1ccc(CNc2nc(N3CCN(Cc4ccccc4)CC3)nc3ccccc23)cc1`, the outcome is reported as “inactive”.

From PubChem BioAssay AID2401 (Southern Research Specialized Biocontainment Screening …, 2010)
